aSyn UTR act: Activators working through SNCA 5'UTR binding (MLPCN); activity score, % (tested at 7.5 µM), hits read low; alpha-synuclein 5'UTR reporter, activators screen; AID 1814; 300,000 tested, 7.1% active; in the data active = activity score below about -60%
The depositor's hits bear a star. The list is a sample of the results.

SMILES	aSyn UTR act
CCOC(=O)c1ccc(NC(=O)c2ccco2)cc1	-189*
CCc1nc2ccc(C(=O)O)cc2nc1CC	-63*
Cc1ccc(Nc2ncnc3nc[nH]c23)cc1Cl	-146*
Oc1ccc(N=C/C=C/c2ccc(Br)cc2)cc1-c1nc2ccccc2s1	-107*
CN(C)CCCN(C(=O)c1ccc(Br)s1)c1nc2cc3c(cc2s1)OCCO3	-69*
C=CCOC(=O)/C(=C\c1ccccc1)NC(=O)c1ccc(C)cc1	-175*
Cc1c(C(=O)Nc2ccccc2F)sc2nc3n(c(=O)c12)CCC3	-111*
CCOc1cc(/C=N/NC(=O)Nc2ccccc2)ccc1O	-197*
Cc1cc2oc(=O)cc(CN3CCC(C)CC3)c2cc1C	-82*
O=C(NC1CC1)c1cccc(Nc2ccc(-c3ccc4c(c3)OCCO4)nn2)c1	-145*
COc1ccc(-n2c(C)nn(CCOc3ccccc3)c2=O)cc1	-90*
O=C(NCCc1ccc(Cl)cc1)C1CCC(CNc2nc(=S)[nH]c3ccccc23)CC1 (stereo not given)	65
Cc1nn(-c2ccccc2)c(Cl)c1/C=N/Nc1nc2ccccc2n1C	-121*
O=C(Nc1ccc2c(c1)OCO2)c1ccccc1	-120*
Cc1ccc(NC(=O)Nc2ccc3c(c2)OCO3)c(OC(F)F)c1	-106*
Cc1ccc(C(=O)CCC2CCCC2=O)cc1 (stereo not given)	-100*
Cc1cc(C)c2c(n1)sc1c(=O)n(CC(=O)c3ccccc3)cnc12	-132*
Cc1occc1-c1nnc(SCC(=O)Nc2nc(C(C)(C)C)cs2)o1	-111*
Cn1nnc2cc(C(=O)Nc3ccc(Cl)cc3)ccc21	-117*
Cc1c(Cl)c(C(=O)NNC(=S)Nc2ccccc2)nn1C	-102*
N/C(=N\OC(=O)c1ccc2c(c1)OCO2)c1ccc(Cl)cc1	-165*
Cc1cccc(NC(=O)Nc2ccccc2)n1	-76*
O=C1C2C3C=CC(C3)C2C(=O)N1c1ccc(-c2nc3ccccc3o2)cc1 (stereo not given)	-152*
O=C(Nc1ccc(F)cc1)c1ccccc1	-83*
CCOC(=O)c1nn(-c2ccc(C)c(C)c2)cc1O	-141*
SMILES	aSyn UTR act
CCOc1ccc(NC(=O)CSc2nncc(=O)[nH]2)cc1	-76*
Cc1ccc(NC(=S)Nc2cc(C)on2)cc1	-71*
COc1ccccc1NC(=O)c1coc(=O)c(Br)c1	-63*
CCCCCN1C=CC(=C2C(=O)c3ccccc3C2=O)C=C1	113
CC(=O)N/C(N)=N/c1nc2cc(C)ccc2o1	-63*
O=C1Nc2ccccc2S/C1=C\C(=O)N1CCCC1	-140*
O=C(CN1CCOCC1)Nc1ccc(C2CCCCC2)cc1	-75*
Cc1ccc(Nc2nc(-c3ccc(F)cc3)cs2)nc1	-175*
CC(CC(=O)c1cccs1)CC(=O)c1cccs1	-144*
COc1cc(OC)c(NC(=O)c2cccc(F)c2)cc1Cl	-64*
Cc1cccc(-c2noc(-c3ccccc3C(=O)NCc3ccco3)n2)c1	-62*
O=c1[nH]cnc2sc(-c3ccccc3)cc12	-86*
NC(=O)N/N=C/c1sc(N2CCCCC2)nc1-c1cccs1	-67*
COc1ccc(OCc2cc(C(=O)NC(C)c3cnn(C)c3)no2)c(Cl)c1 (stereo not given)	-106*
CC1(C)CC(CCNC(=O)CCl)(c2ccccc2)CCO1 (stereo not given)	-63*
CCc1ccc(Nc2ncnc3nc[nH]c23)cc1	-70*
O=C(c1ccc(F)cc1)c1ccc(N2CCCC2)cc1	-147*
CCOC(=O)c1ccc(Nc2ncnc3ccccc23)cc1	-93*
O=C(CCCN1C(=O)/C(=C/c2ccccc2Cl)SC1=S)NNC(=O)c1ccccc1	62
O=C(Nc1cccc(Cl)c1)ON=C1c2ccccc2-c2ccccc21	-66*
CCCC(=O)Nc1nc(C)c(-c2csc(Nc3cc(OC)ccc3OC)n2)s1	61
Cc1noc(C)c1-c1nnc(-c2ccc(C(F)(F)F)cc2)o1	-66*
O=c1c2ccccc2nc2oc3ccccc3n12	-148*
CCOC(=O)N/N=C1\CCc2ccccc21	-102*
Cc1ccccc1S(=O)(=O)Nc1nc2ccccc2nc1N1CCc2ccccc2C1	-108*
SMILES	aSyn UTR act
Clc1ccccc1/C=C/c1nc(-c2ccccn2)no1	104
CNc1ccc(/C=C2\COc3ccccc3C2=O)cc1[N+](=O)[O-]	-118*
Cc1ccc(NC(=O)/C=C/c2ccc3c(c2)OCO3)nc1	-109*
CCn1c(-c2ccc(-c3ccccc3)cc2)c[nH]c1=S	-65*
N#C/C(=C\c1ccccc1)c1ccccn1	-100*
Cc1ccc(NC(=O)c2cc3ccccc3oc2=O)cc1S(=O)(=O)N(C)C	73
Cc1nn(-c2ccccc2)c(Cl)c1/C=N/NC(=O)c1ccco1	-106*
Cc1ccc(-c2cc(-c3ccc(F)cc3)nc(N)c2C#N)o1	63
CCOC(=O)c1ccc(NC(=S)NC(=O)c2nn(CC)cc2Br)cc1	-66*
COc1cc(/C=N/N2CCOCC2)ccc1OCc1ccccc1	-107*
O=C(Nc1cccc2c1CCCC2)c1cc([N+](=O)[O-])ccc1Cl	-79*
O=C(Nc1ccc(Br)cc1)N1CCc2ccccc2C1	-161*
S=C(N/N=C1\CCc2ccccc21)NC1CCCCC1	-106*
COc1ccc(Nc2nc(-c3c[nH]c4ccccc34)cs2)cc1	-255*
Cc1nc(NC(=O)c2cccc(Cl)c2)sc1C(=O)N1CCCCC1	-138*
C/C(=N/Nc1nc(C)cc(-c2ccccc2)n1)c1ccco1	-76*
O=C(Nc1ccc(OCc2ccccc2)cc1)c1cccs1	-158*
Cc1ccc(NC2=C(Cl)C(=O)c3ccccc3C2=O)cc1	60
CC(=O)N(C)c1nc(-c2ccc(Cl)cc2)cs1	-116*
COc1ccc2[nH]c3c(NCCCN4CCCC4=O)ncnc3c2c1	-96*
O=c1c(Cl)c(Nc2cccc(Cl)c2)cnn1-c1nc2ccccc2s1	-78*
Cc1cccc(NC(=S)Nc2ccccn2)c1	-71*
CC(=O)Nc1nc2ccccc2n1Cc1ccccc1Cl	87
COc1ccc(-c2nc(C#N)c(NCCc3ccccc3)o2)cc1	-146*
COc1ccc(-c2noc(CN(C)Cc3ccccc3)n2)c(OC)c1OC	-68*
SMILES	aSyn UTR act
COc1ccccc1-c1cc(C(=O)N2CCCC2)no1	-133*
COc1ccc2[nH]c(=O)c(CN(Cc3cccs3)S(=O)(=O)c3cccc4nsnc34)cc2c1	76
COc1ccc(C(=O)CC(=O)c2ccccc2O)cc1	-218*
Cc1nc2ccc(N=NC3=C(O)CC(C)(C)CC3=O)cc2s1	-77*
Cc1nc(NC(=O)c2ccccc2)sc1-c1csc(Nc2cccc(F)c2)n1	-81*
O=C1CC(c2ccco2)CC(O)=C1C=Nc1cc(Cl)ccc1O (stereo not given)	-143*
CCN(CC)C(=O)c1cc(-c2ccc(Br)cc2)on1	-152*
c1ccc(CCSc2ncnc3nc[nH]c23)cc1	-75*
Cc1ccc(C)n1-n1c(C)nc2sc(-c3ccccc3)cc2c1=O	-105*
CSc1nnc2c(n1)c(C)nn2-c1ccc(C)cc1	-180*
CC1CC(C)CN(C(=O)c2cc3cc(Br)cc(Br)c3o2)C1 (stereo not given)	-121*
O=C(c1ccc(Br)cc1)c1coc2ccc(O)cc12	-92*
COc1ccccc1-n1cc2c([N+](=O)[O-])cc([N+](=O)[O-])cc2n1	-69*
O=c1oc2ccccc2cc1-c1nnc(-c2cccc(Br)c2)o1	-98*
Cc1ccc(/C=N/Nc2nnc(Cl)c3ccccc23)cc1	-157*

Screening results as filed in PubChem.
